Data on seven compounds can be found in PubChem BioAssay (EPA / NIEHS).

Activity calls are given as the source filed them. The calls were made as follows: active = hit-call score of the fitted dose curve at least 0.9, where 1 is the maximum; inactive = score below 0.9.

A short description of assay [1]: ATG_CMV_CIS: Attagene CIS-FACTORIAL HepG2 Assay for human CMV (Internal Marker) (AID 2282928).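 Also: endpoint acts as a background internal control marker rather than a target.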 The note with it: HepG2 CMV promoter reporter, transcription factor profiling; actives raise or lower the signal. A digest of the protocol:
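Endogenous transcription factor activity read in HepG2 via transfected cis-promoter reporter units. After 24 h dosing, reporter mRNA measured by RT-PCR/capillary electrophoresis; gain or loss of signal fit relative to DMSO.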

A short description of assay [2]: ATG_DR4_LXR_CIS: Attagene CIS-FACTORIAL HepG2 Assay for human Liver X Receptor (LXR), DR4 submotif (AID 2282929). Particulars: HepG2 Attagene DR4 cis-reporter, mRNA transcription; actives raise or lower the signal. A digest of the protocol:
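After transient transfection with multiplexed cis-promoter reporter units, HepG2 cells received test chemicals for 24 h. Reporter mRNA induction, detected by fluorescence after RT-PCR and capillary electrophoresis, was scored relative to DMSO.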

Assay [3] in a line: ATG_AP_2_CIS: Attagene CIS-FACTORIAL HepG2 Assay for human Activator Protein 2 (AP-2) (AID 2282932). Particulars: HepG2 AP-2 cis-reporter, Attagene transcription factor profiling; actives raise or lower the signal. A digest of the protocol: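 HepG2, transient MRTU transfection, cis-regulated reporters; 24 h compound exposure; RNA isolated, RT-PCR, 6-FAM labelling, HpaI digest, CE fluorescence. DMSO = negative control/baseline, bidirectional fit.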

In assay [4] the target is Transcription factor E2F1 (Homo sapiens) (UniProt Q01094). As to the kind of experiment: ATG_E2F_CIS: Attagene CIS-FACTORIAL HepG2 Assay for human E2F Transcription Factor 1 (AID 2282935). Particulars: HepG2 Attagene cis-reporter, E2F reporter RNA transcripts; actives raise or lower the signal. A digest of the protocol: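 Cis-element reporter mRNA induction in transiently transfected HepG2, 24 h exposure. Activity fitted in both directions relative to DMSO negative control.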

Assay [5] in a line: ATG_M_61_CIS: Attagene CIS-FACTORIAL HepG2 Assay for M61 Transcription Factor (Internal Marker) (AID 2282937). The note with it: HepG2 Attagene CIS-FACTORIAL M61 internal marker reporter; actives raise or lower the signal. A digest of the protocol: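 Using transiently transfected HepG2 liver cells, reporter transcript levels were assessed 24 h post-dosing by RT-PCR and capillary electrophoresis. Changes in either direction were fitted relative to DMSO controls.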

Assay [6] is described as follows: ATG_EGR_CIS: Attagene CIS-FACTORIAL HepG2 Assay for human Early Growth Response 1 (EGR1) (AID 2282938). The note with it: HepG2 Attagene CIS-FACTORIAL EGR reporter mRNA; actives raise or lower the signal. A digest of the protocol:
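Fluorescent capillary-electrophoresis signal of reporter cDNA fragments serves as read-out. HepG2 cells bear transiently transfected cis-promoter reporter units and are exposed 24 h; gain- or loss-of-signal is fitted against DMSO.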

Assay [7] is described as follows: ATG_Ets_CIS: Attagene CIS-FACTORIAL HepG2 Assay for human Erythroblast Transformation Specific (ETS) (AID 2282941). The note with it: HepG2 ETS cis-reporter transcription, actives raise or lower the signal. A digest of the protocol:
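Steps: transfect HepG2 with multiple reporter units; treat compound 24 h; isolate RNA, DNase-treat, reverse-transcribe; PCR-amplify, label with 6-FAM, digest with HpaI; separate by capillary electrophoresis. Activity fitted both directions versus DMSO.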

For assay [8], the target named is Hepatocyte nuclear factor 3-beta (Homo sapiens) (UniProt Q9Y261). Briefly: ATG_FoxA2_CIS: Attagene CIS-FACTORIAL HepG2 Assay for human Forkhead box A2 (FOXA2) (AID 2282942). The note with it: HepG2 cis-reporter transcription factor activity, 24 h; actives raise or lower the signal. A digest of the protocol:
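Fluorescence signal of reporter cDNA fragments, separated by capillary electrophoresis, reflects endogenous transcription factor activity in transfected HepG2 after 24 h. Both increases and decreases fitted against DMSO.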

Assay [9] is described as follows: ATG_FoxO_CIS: Attagene CIS-FACTORIAL HepG2 Assay for human Forkhead box O (FoxO) (AID 2282943). Particulars: HepG2 Attagene cis-reporter, FoxO element, mRNA; actives raise or lower the signal. A digest of the protocol:
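Human hepatoma HepG2 cells carry transiently introduced reporter transcription units controlled by cis promoter elements. Chemical treatment lasted 24 h, and mRNA signal was compared with DMSO.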

Assay [10] can be described thus: ATG_GATA_CIS: Attagene CIS-FACTORIAL HepG2 Assay for human GATA Binding Protein (AID 2282944). The note with it: HepG2 GATA cis-element reporter, Attagene multiplex mRNA; actives raise or lower the signal. A digest of the protocol: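 Measures endogenous transcription factor-driven reporter mRNA in HepG2 cells transiently carrying cis-regulated constructs. 24 h dosing; RNA via oligo(dT) reverse transcription, PCR, HpaI digestion, capillary electrophoresis; fitted relative to DMSO.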

A short description of assay [11]: ATG_ISRE_CIS: Attagene CIS-FACTORIAL HepG2 Assay for human Interferon Regulatory Factor 1 (IRF1) binding to an Interferon-Stimulated Response Element (ISRE) (AID 2282948). The note with it: HepG2 ISRE cis-reporter (Attagene), mRNA transcription readout; actives raise or lower the signal. A digest of the protocol: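 Transfected HepG2 (multiple reporter transcription units, cis elements) dosed 24 h. RNA → oligo(dT) RT → PCR → 6-FAM primer extension → HpaI → CE. DMSO = negative control/baseline.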

The nature of assay [12]: ATG_M_32_CIS: Attagene CIS-FACTORIAL HepG2 Assay for M32 Transcription Factor (Internal Marker) (AID 2282949).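 Also: background control marker of the multiplexed CIS panel rather than a real target.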 The note with it: HepG2 Attagene cis-factorial M32 reporter, mRNA; actives raise or lower the signal. A digest of the protocol: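 Fluorescent capillary electrophoresis peaks of HpaI-digested, FAM-labelled RT-PCR reporter products give the signal. Source: transiently transfected human liver HepG2 cells, 24 h after chemical dosing; bidirectional fitting against DMSO.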

Assay [13] in a line: ATG_MRE_CIS: Attagene CIS-FACTORIAL HepG2 Assay for human Metal Responsive Element (MRE) (AID 2282954). Particulars: HepG2 MRE cis-reporter transcription, Attagene multiplex; actives raise or lower the signal. A digest of the protocol:
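Transient MRTU transfection of HepG2 (FuGene 6); 24 h dosing; total RNA → oligo(dT) RT, PCR, 6-FAM primer extension, HpaI cut, CE. Bidirectional fit vs DMSO.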

For assay [14], the target named is Paired box protein Pax-6 (Homo sapiens) (UniProt P26367). Briefly: ATG_Pax6_CIS: Attagene CIS-FACTORIAL HepG2 Assay for human Paired Box 6 (PAX6) (AID 2282956). Particulars: HepG2 CIS-FACTORIAL PAX6 reporter transcription, RNA readout; actives raise or lower the signal. A digest of the protocol:
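Transient MRTU transfection of HepG2 → compound exposure 24 h → TriZol RNA, oligo(dT) RT → PCR, 6-FAM primer extension, HpaI cut → capillary electrophoresis; activity fitted both directions against DMSO.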

Assay [15] can be described thus: ATG_PXRE_CIS: Attagene CIS-FACTORIAL HepG2 Assay for human Pregnane X Receptor Element (PXRE) (AID 2282957). The note with it: HepG2 Attagene CIS-FACTORIAL PXRE reporter, mRNA; actives raise or lower the signal. A digest of the protocol: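 Cis-element reporter mRNA in human hepatoma HepG2 cells is measured 24 h post-dosing by RT-PCR, primer-extension labeling and capillary electrophoresis; gain or loss of signal is fitted relative to DMSO.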

A short description of assay [16]: ATG_Sox_CIS: Attagene CIS-FACTORIAL HepG2 Assay for human SRY-box transcription factor (SOX) (AID 2282960). Particulars: HepG2 Attagene cis-factorial SOX reporter, mRNA; actives raise or lower the signal. A digest of the protocol:
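Using transiently transfected HepG2 cells, reporter transcription driven by cis elements was assessed 24 h after dosing. Signal was fluorescence of capillary-separated RT-PCR products, with DMSO defining baseline activity.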

The nature of assay [17]: ATG_SREBP_CIS: Attagene CIS-FACTORIAL HepG2 Assay for human Sterol Regulatory Element Binding (SREBP) (AID 2282962). The note with it: HepG2 Attagene cis-factorial SREBP reporter, mRNA; actives raise or lower the signal. A digest of the protocol:
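Transfected HepG2 (cis-regulated reporter library, endogenous TFs) → compound 24 h → total RNA → oligo(dT) RT → reporter-specific PCR → FAM primer extension, HpaI cut → CE fluorescence. Fit bidirectional vs DMSO.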

Assay [18] in a line: ATG_TCF_b_cat_CIS: Attagene CIS-FACTORIAL HepG2 Assay for human T-Cell-Factor with beta-catenin (TCF/b-cat) (AID 2282965). The note with it: HepG2 TCF/beta-catenin cis-reporter transcription, actives raise or lower the signal. A digest of the protocol:
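Measured: reporter mRNA in HepG2 transiently transfected with cis-promoter reporter units, 24 h after chemical addition. Fitting was bidirectional, DMSO as negative control.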

A short description of assay [19]: ATG_TAL_CIS: Attagene CIS-FACTORIAL HepG2 Assay for human TAL Basal Promoter (AID 2282966).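 Also: background control endpoint measuring basal TAL promoter reporter mRNA not a specific factor.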 The note with it: HepG2 Attagene cis-factorial TAL promoter reporter; actives raise or lower the signal. A digest of the protocol:
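In this cell-based multiplex, HepG2 liver cells bearing cis-promoter reporter constructs are dosed for 24 hours. Total RNA is reverse-transcribed and amplified, labelled fragments are sized by capillary electrophoresis, and signal changes are fitted bidirectionally versus DMSO.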

Assay [20] can be described thus: ATG_TGFb_CIS: Attagene CIS-FACTORIAL HepG2 Assay for human Transforming Growth Factor (TGF) (AID 2282967). The note with it: HepG2 Attagene CIS TGFb reporter, mRNA transcription; actives raise or lower the signal. A digest of the protocol:
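After a 24-hour incubation with compound, transfected HepG2 cells were lysed for RNA; reporter cDNA was amplified, fluorescently end-labeled and separated by CE. DMSO served as baseline for bidirectional fits.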

Chain of Transcription factor E2F1 (Homo sapiens) (Q01094 whole entry, looked up): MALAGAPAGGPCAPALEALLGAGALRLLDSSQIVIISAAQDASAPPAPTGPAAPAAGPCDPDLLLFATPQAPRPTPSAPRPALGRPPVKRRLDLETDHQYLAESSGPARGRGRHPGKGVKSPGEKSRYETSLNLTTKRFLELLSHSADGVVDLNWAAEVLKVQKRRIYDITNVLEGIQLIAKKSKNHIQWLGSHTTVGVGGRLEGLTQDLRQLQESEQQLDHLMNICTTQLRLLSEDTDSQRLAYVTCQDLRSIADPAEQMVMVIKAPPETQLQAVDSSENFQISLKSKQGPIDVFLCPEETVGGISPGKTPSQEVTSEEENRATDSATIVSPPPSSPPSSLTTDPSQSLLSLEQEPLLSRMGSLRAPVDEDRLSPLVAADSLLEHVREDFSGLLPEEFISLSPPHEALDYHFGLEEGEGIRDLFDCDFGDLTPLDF
Chain of Paired box protein Pax-6 (Homo sapiens) (P26367 whole entry, looked up): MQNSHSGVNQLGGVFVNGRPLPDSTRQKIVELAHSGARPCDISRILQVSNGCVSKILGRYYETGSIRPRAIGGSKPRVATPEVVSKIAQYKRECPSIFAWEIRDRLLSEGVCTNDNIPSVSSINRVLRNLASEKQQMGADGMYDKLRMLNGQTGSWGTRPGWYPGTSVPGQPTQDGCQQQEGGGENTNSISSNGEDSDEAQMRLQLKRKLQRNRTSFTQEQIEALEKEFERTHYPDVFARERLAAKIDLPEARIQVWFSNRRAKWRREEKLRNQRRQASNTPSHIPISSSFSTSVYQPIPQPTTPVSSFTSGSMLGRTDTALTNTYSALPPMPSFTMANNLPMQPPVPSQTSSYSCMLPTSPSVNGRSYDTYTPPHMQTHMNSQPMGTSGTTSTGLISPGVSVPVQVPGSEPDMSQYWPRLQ
Chain of Hepatocyte nuclear factor 3-beta (Homo sapiens) (Q9Y261 whole entry, looked up, the tested form may be a part): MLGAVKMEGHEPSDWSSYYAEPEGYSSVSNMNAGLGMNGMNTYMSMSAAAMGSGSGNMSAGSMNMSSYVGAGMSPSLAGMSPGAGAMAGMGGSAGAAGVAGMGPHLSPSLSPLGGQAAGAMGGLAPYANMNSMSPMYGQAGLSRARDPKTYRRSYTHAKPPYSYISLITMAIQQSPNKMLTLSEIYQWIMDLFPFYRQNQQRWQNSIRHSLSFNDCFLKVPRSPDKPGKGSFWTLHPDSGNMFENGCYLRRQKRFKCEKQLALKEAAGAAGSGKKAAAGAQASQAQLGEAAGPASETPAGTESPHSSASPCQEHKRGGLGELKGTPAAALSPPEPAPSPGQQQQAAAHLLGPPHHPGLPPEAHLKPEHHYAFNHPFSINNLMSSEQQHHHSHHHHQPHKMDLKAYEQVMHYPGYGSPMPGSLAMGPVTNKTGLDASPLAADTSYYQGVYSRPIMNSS

`COc1ncc(F)c2nc(S(=O)(=O)Nc3c(F)cccc3F)nn12`: the call in assay [1], in assay [2], in assay [3], in assay [4], in assay [5] and in assay [6] was inactive. The outcome in assay [7], in assay [8], in assay [9], in [10], in assay [11] and in assay [12] was inactive. Further, the call in assay [13], in [14], in assay [16], in [17], in assay [18] and in assay [19] was inactive. The compound was called inactive in assay [20]. In addition, the AC50 (as a rule, the concentration giving half of the maximal activity seen) in assay [15] is 15.3 µM (active).
Take `Nc1cc(Cl)cc(Cl)c1`: the compound was classed as inactive in [1], in assay [2], in assay [3], in [4], in [5] and in [6]. The compound was classed as inactive in [7], in assay [8], in assay [9], in [10], in assay [11] and in assay [12]. Besides, the compound was classed as inactive in [13], in [14], in assay [15], in assay [16], in assay [17] and in assay [19]. In addition, in assay [20], the outcome was inactive. The AC50 in assay [18] was 79 µM (active).
As to `O=[N+]([O-])c1cc([N+](=O)[O-])c2ccccc2c1`, the AC50 in assay [1] was 23.5 µM (active); in assay [15] it was 8.8 µM (active). Moreover, the compound was classed as inactive in assay [2], in assay [3], in assay [4], in assay [5], in assay [6] and in assay [7]. Besides, the outcome in [8], in assay [9], in assay [10], in assay [11], in assay [12] and in [13] was inactive. Besides, the result in [14], in assay [16], in [17], in [18], in assay [19] and in [20] was inactive.
Regarding `ClCCCCCCCl`, the compound was called inactive in [1], in [2], in assay [3], in assay [4], in assay [5] and in assay [6]. Also, the compound was classed as inactive in assay [7], in [8], in [9], in assay [10], in assay [11] and in assay [12]. Moreover, the outcome in assay [13], in assay [14], in assay [15], in [16], in assay [17] and in [18] was inactive. Besides, the result in assay [19] and in assay [20] was inactive.
`O=S(=O)(c1ccccc1)c1ccccc1`: the call in assay [1], in [2], in [3], in assay [4], in [5] and in [6] was inactive. In addition, the compound was called inactive in [7], in assay [8], in [9], in assay [10], in [11] and in assay [12]. Also, the outcome in assay [13], in assay [14], in [16], in [17], in [18] and in [19] was inactive. Also, in assay [20], the call was inactive. Further, the AC50 in assay [15] was 20.1 µM (active).
Take `O=C(CCl)c1ccccc1`: the call in assay [1], in assay [4], in [5], in [6], in [7] and in [8] was inactive. Moreover, the call in [9], in [10], in assay [12], in [13], in assay [14] and in [15] was inactive. Also, the call in assay [16], in assay [17], in assay [18], in [19] and in assay [20] was inactive. Moreover, the AC50 in assay [2] is 21.1 µM (active); in assay [3], 18.9 µM (active); in assay [11] it was 18.8 µM (active).
Turning to `CC(C)[C@@H](C(=O)O[C@@H](C#N)c1cccc(Oc2ccccc2)c1)c1ccc(Cl)cc1`, the compound was classed as inactive in assay [1], in [3], in [4], in [5], in assay [6] and in assay [7]. Further, the result in [8], in [9], in [10], in assay [11], in assay [12] and in [13] was inactive. Besides, the compound was called inactive in assay [14], in [16], in assay [17], in [18], in assay [19] and in assay [20]. In addition, the figures for the half-maximal activity concentration (AC50) in [2] and in [15] were 9.57 µM (active) and 0.678 µM (active), respectively.
